In PMC4336329 (PLoS ONE, 2015):
In all, about 310,000 compounds went through this assay and about 14,000 (4.5%) showed an effect of 50% or more. Effects have a minus sign here. What follows is part of a selection rich in strong results, with near analogues and random picks from the rest.

target: human ether-à-go-go-related gene (hERG) potassium channel (human, UniProt Q12809); test: primary screen, population patch clamp on CHO cells stably expressing hERG; higher = less effect of the substance
Sequence (Q12809 whole entry, looked up): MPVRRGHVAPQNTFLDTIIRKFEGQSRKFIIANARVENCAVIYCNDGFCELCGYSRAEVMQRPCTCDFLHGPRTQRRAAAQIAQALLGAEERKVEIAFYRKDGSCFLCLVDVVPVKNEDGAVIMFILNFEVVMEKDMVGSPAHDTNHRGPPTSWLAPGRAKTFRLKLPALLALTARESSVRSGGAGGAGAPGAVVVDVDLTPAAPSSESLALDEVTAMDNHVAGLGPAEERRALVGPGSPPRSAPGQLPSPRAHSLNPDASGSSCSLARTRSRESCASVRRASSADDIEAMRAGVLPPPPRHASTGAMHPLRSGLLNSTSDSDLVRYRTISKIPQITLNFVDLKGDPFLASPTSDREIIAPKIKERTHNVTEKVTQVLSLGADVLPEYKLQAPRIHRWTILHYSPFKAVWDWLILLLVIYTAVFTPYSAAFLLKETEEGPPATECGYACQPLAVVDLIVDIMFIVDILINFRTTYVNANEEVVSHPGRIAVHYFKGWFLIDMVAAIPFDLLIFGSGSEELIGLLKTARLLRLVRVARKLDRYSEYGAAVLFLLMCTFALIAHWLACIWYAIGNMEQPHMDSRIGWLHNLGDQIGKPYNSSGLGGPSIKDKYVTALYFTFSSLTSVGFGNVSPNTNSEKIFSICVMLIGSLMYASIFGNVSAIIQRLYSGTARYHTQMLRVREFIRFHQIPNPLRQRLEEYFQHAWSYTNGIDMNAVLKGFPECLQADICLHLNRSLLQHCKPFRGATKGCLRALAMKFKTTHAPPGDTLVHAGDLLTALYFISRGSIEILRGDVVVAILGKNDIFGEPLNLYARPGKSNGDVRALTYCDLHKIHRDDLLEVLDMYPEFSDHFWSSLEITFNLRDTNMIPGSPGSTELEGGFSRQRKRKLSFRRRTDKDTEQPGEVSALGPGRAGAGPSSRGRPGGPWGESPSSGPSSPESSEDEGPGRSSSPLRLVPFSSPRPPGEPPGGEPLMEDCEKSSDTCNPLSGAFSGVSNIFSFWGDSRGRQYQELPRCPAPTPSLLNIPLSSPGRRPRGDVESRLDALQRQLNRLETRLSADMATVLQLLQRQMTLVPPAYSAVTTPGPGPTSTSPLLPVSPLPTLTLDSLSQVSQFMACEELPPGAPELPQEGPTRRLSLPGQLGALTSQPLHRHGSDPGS
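Further: peak tail current of the secondary pulse compared with the same well before compound.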

| Compound | hERG current change (%, negative = inhibition) at 10uM |
| --- | --- |
| O=C(Nc1ccc2c(c1)OCO2)c1c(F)cccc1F | 3.95% |
| COc1cc2c(cc1OC)C(C)N(C(=O)Nc1ccc(F)cc1)CC2 (centres unmarked) | 10.6% |
| COc1ccc(C(=O)N/C(=C\c2cn(S(=O)(=O)N(C)C)c3ccccc23)C(=O)NCCCn2ccnc2)cc1 | 1.07% |
| CCc1cc2c(=O)n(-c3ccccc3)cnc2s1 | 5.13% |
| O=C(COC(=O)CNC(=O)c1ccccc1F)NC12CC3CC(CC(C3)C1)C2 | 0.652% |
| CCN1CCN(c2ccc(S(=O)(=O)N3CCCCC3)cc2NC(=O)COc2ccc(Cl)c(C)c2)CC1 | -34.5% |
| Cc1ccc(CNC(=O)c2ccccc2NS(=O)(=O)c2ccc(Cl)nc2)cc1 | 12.6% |
| O=C(c1cccs1)N1CCC(c2nc3ccccc3s2)CC1 | -57.2% |
| CC(C)c1ccc(C(=O)NCCCN2CCN(CCCNC(=O)c3ccc(C(C)C)cc3)CC2)cc1 | -84.3% |
| Cc1ccc(N(CCCCN2C(=O)c3ccccc3C2=O)C(=O)c2cccc([N+](=O)[O-])c2)cc1 | -59.5% |
| CCOc1ccccc1N1CCN(C(=O)c2ccncc2)CC1 | -8.78% |
| O=C(CN(Cc1ccco1)C(=O)CNS(=O)(=O)c1ccc(Cl)cc1)NCc1ccco1 | -55.4% |
| COc1ccc(CNCCNC(=O)c2nonc2N)cc1OC.Cl | -24.8% |
| CCOC(=O)c1c(-c2ccc(C)o2)csc1NC(=O)CSc1nnnn1-c1ccccc1 | -3.66% |
| CN(CC(=O)Nc1ccc(Cl)c(Cl)c1)C1CCCCC1.O=C(O)C(=O)O | -7.28% |
| Cc1ccc(C(=O)N2CCN(c3ncccn3)CC2)o1 | 13.4% |
| CCN1C(C(=O)Nc2cc(C)on2)=C(O)c2ccccc2S1(=O)=O | 24.7% |
| CC12CCC(C(=O)Nc3nc4ccc(Br)cc4s3)(OC1=O)C2(C)C (centres unmarked) | -2.78% |
| CCCCN(C)C(=O)c1nc2ccccn2c1CNCCCn1ncc2ccccc21 | -55% |
| O=C(CCn1c(=O)c2ccccc2n(Cc2ccccc2)c1=O)NCc1ccc2c(c1)OCO2 | -4.33% |
| Cc1ccc(S(=O)(=O)N/N=C/c2ccc(OS(=O)(=O)c3ccc(C)c([N+](=O)[O-])c3)cc2)cc1 | 7.76% |
| COc1ccc2oc(=O)c(-c3csc(Nc4cccc(O)c4)n3)cc2c1 | 25.8% |
| CCN(CC)C(=O)COC(=O)c1ccc(O)cc1 | 7.43% |

| Compound | hERG current change (%, negative = inhibition) at 10uM |
| --- | --- |
| C=CCSc1nc(N)cc(=O)[nH]1 | 0.914% |
| Cl.O=C(CNCCO)N1CCc2ccccc21 | -5.27% |
| O=c1c2c3c(sc2[nH]c(=S)n1Cc1ccco1)CCC3 | 6.17% |
| CCOC(=O)c1c(NC(=O)c2ccc(Cl)cc2)csc1C | -0.689% |
| COc1ccc(C(=O)c2coc3ccc(O)c(CN4CCOCC4)c23)cc1 | -51.2% |
| Cc1ccccc1NC(=S)NC(NC(=O)CF)C(Cl)(Cl)Cl (centres unmarked) | 2.77% |
| CCCCC(=O)N1CCN(c2nc3ccc(Cl)cc3s2)CC1 | -71.1% |
| O=C(COC(=O)c1ccccc1O)Nc1ccc(S(=O)(=O)N2CCCCC2)cc1 | 3.29% |
| COc1ccc(NC(=O)c2cccc3cccnc23)cc1S(N)(=O)=O | 29.2% |
| CCN(CC(=O)NCc1ccc(F)cc1)C(=O)CN1CCN(c2ccc(OC)cc2)CC1.O=C(O)C(=O)O | -61.9% |
| O=C(c1ccc([N+](=O)[O-])cc1)N1CCSC1c1ccc(Br)cc1 (centres unmarked) | -64.2% |
| O=C(O)c1ccc(NC(=O)C2(c3ccccc3)CCOCC2)cc1 | -5.57% |
| O=C(NC1CCCCC1)c1ccc(CNc2ccccc2)o1 | -9.19% |
| NC(=O)Cn1c(=O)n(CCCC(=O)NC2CCN(Cc3ccccc3)CC2)c(=O)c2ccccc21 | -6.48% |
| CC(C)(C)C(=O)N1c2ccccc2CCc2ccccc21 | -0.0543% |
| O=C(COc1ccccc1F)NNC(=O)c1ccc(N2CCCCC2)c([N+](=O)[O-])c1 | -36% |
| CCN1CCCC1CNC(=O)Cn1cc2c(n1)CCC(C)C2 (centres unmarked) | 5.4% |
| CC1CCN(c2ccc(C(=O)N3CCOCC3)cc2[N+](=O)[O-])CC1 | -0.762% |
| CC(=O)N1CCN(c2ccc(NC(=O)c3ccc(Br)o3)cc2Cl)CC1 | -55.3% |
| CCOC(=O)c1c(-c2ccccc2)csc1NC(=O)c1nn(CC)cc1Br | 6.4% |
| CN1C(=O)N(C)C(=O)C2(Cc3cc([N+](=O)[O-])ccc3N3CCN(C(=O)c4ccccc4)CC32)C1=O (centres unmarked) | -65% |
| O=C(COC(=O)C1(c2ccccc2F)CCCC1)Nc1ncc(C(F)(F)F)cc1Cl | -10.1% |
| Cn1c(=O)c2c(nc(OCc3ccccc3)n2C)n(C)c1=O | 4.72% |

| Compound | hERG current change (%, negative = inhibition) at 10uM |
| --- | --- |
| O=c1c2cc(NC(=S)N3CCCC3)ccc2nc2n1CCCCC2 | -28% |
| COc1ccc(C(=O)NC(C)c2nnc(SCC(=O)NC3=NCCS3)n2C)cc1 (centres unmarked) | 15.3% |
| CC(=O)NCC(=O)N1CCCC(C(=O)c2ccc3c4c(cccc24)CC3)C1 (centres unmarked) | 8.94% |
| Cc1cc(C)nc(N(C#N)Cc2cccc3ccccc23)n1 | 3.61% |
| COc1ccc(OC)c(NC(=O)c2cccc(Cn3cc(Br)c([N+](=O)[O-])n3)c2)c1 | -13.9% |
| O=C1N(c2ccc(Cl)cc2)C(c2ccc(Cl)cc2)N2CCCN12 (centres unmarked) | -16.7% |
| COC(=O)C(NC(=O)c1ccc(OC)cc1)(Nc1ncc(S(=O)(=O)c2ccc([N+](=O)[O-])cc2)s1)C(F)(F)F (centres unmarked) | -5.41% |
| COc1cc(C(C(=O)NC(C)(C)C)N(Cc2ccccc2)C(=O)c2cnccn2)cc(OC)c1OC (centres unmarked) | 5.8% |
| CCS(=O)(=O)N1CCC(N2CCN(c3ccccc3)CC2)CC1 | -10.9% |
| CN(C)CC(C)(C)CNC(C(=O)Nc1ccc(Cl)cc1C(F)(F)F)c1ccccc1 (centres unmarked) | -76.9% |
| COCCSc1ccccc1C(=O)N1CCc2ccccc21 | 15.1% |
| CCn1nc(C)c(CN2CCCC(CO)(Cc3cccc(Cl)c3)C2)c1C (centres unmarked) | -40.8% |
| CCn1c(=O)c2sccc2n2c(CCCC(=O)NC3CCN(Cc4ccccc4)CC3)nnc12 | -6.43% |
| Cc1cc(S(=O)(=O)NCC(c2ccc3c(c2)OCO3)N2CCOCC2)ccc1F (centres unmarked) | -20.7% |
| O=c1[nH]c(=O)n(CCc2ccccc2)c(O)c1C=NC1CC1 | 3.17% |
| Cc1ccc(OCCCCN2CCCCC2)cc1 | -12.1% |
| Cc1ccc(C(=O)Nc2nnc(SCC(=O)N3CCCc4ccccc43)s2)cc1 | 7.27% |
| COc1ccc(C(CCN2CCCCC2)c2c(O)cc(OC)cc2OC)cc1 (centres unmarked) | -75.2% |
| CNC(=O)c1c(I)c(C(=O)NCC(=O)Nc2c(I)c(C(=O)O)c(I)c(C(=O)NCCO)c2I)c(I)c(N(C)C(C)=O)c1I | 6.45% |
| Cc1ccc(-c2nc(N)n(S(C)(=O)=O)n2)cc1 | 7.05% |
| COc1ccc(C(=O)N2CCC(n3c(C)nc4cc(F)ccc43)CC2)cc1OC | -69% |
| Cc1ccccc1NC(=O)c1cccc(S(=O)(=O)Oc2ccc([N+](=O)[O-])cc2)c1 | -24.5% |
| O=C(Nc1cccc(-c2ccc(N3CCOCC3)nn2)c1)c1ccccc1 | -30.8% |

| Compound | hERG current change (%, negative = inhibition) at 10uM |
| --- | --- |
| Cc1ccc(-n2cc[nH]c2=S)cc1C | 22.7% |
| COc1ccc(N(C(=O)c2cccnc2)S(=O)(=O)c2ccc3c4c(cccc24)C(=O)N3C)cc1 | 17.7% |
| CCn1c(SCC(=O)Nc2cc(C)on2)nnc1-c1ccc(S(=O)(=O)N2CCN(C)CC2)cc1 | -23.1% |
| CCOc1ccccc1CN1CCCC(CNS(=O)(=O)c2ccc(OC)cc2)C1 (centres unmarked) | -63.7% |
| CC(C)=CCN1CCN(Cc2cccnc2)CC1CCO (centres unmarked) | -1.24% |
| Clc1ccc(-c2nc3cnccn3c2Nc2ccc3c(c2)OCO3)cc1 | -18.4% |
| Cc1ccc(O)c(Nc2nc(-c3ccccc3)nc3ccccc23)c1 | 14.9% |
| COCCCNC(=O)c1cc(C(=O)c2ccccc2Br)c[nH]1 | 15.1% |
| Cn1c(NCc2cccc(Br)c2)nc2ccccc21 | -22.2% |
| O=C(NC1CC2CCCC(C1)N2S(=O)(=O)c1ccccc1)c1ccccc1 (centres unmarked) | -44% |
| Cc1ccc2c(c1)C(c1ccccc1)N(C(=O)c1ccc(F)cc1)CC(=O)N2 (centres unmarked) | -6.99% |
| O=C(O)CCC(=O)NCc1ccc(F)cc1 | -7.12% |
| Cc1ccc(CC(=O)NCc2ccc3c(c2)OCO3)cc1 | 2.24% |
| CCOC(=O)C1(Cc2cccc(OC)c2)CCN(Cc2cccn2-c2ccccn2)CC1 | -74.8% |
| CCC1=[N+](CC(=O)c2ccc(Br)cc2)CCn2c(C)ccc21.[Br-] | -6.76% |
| CCCn1c2ccccc2c2cnn(CC(=O)NCCCN3CCCC(C)C3)c(=O)c21 (centres unmarked) | -70.8% |
| Cc1ccc(NC(=O)CSCC(=O)NC2(C)CCS(=O)(=O)C2)cc1 (centres unmarked) | 5.44% |
| O=C(CN1C(=O)COc2ccc(S(=O)(=O)N3CCOCC3)cc21)NCc1ccccn1 | -1.38% |
| Cc1nnc(NNS(=O)(=O)c2ccc(Cl)cc2)[nH]c1=O | -17.3% |
| COC(=O)c1ccc(NC(=O)CCN2CCN(Cc3ccccc3)CC2)cc1 | -58.6% |
